Results from PubChem BioAssay (Tox21).
Inconclusive results are not listed. Where a call stands in place of a potency, no number is given. Active and inactive are the calls of the source. Calls come from the whole dose curve; as a rule, active = well fitted inhibition curve with a large enough effect in the signal ratio in the repeat runs (not every such curve was filed as active); inconclusive = weak or mixed curves; inactive = flat fitted curve, though single readings scatter; the % refers to the signal ratio.

Target: Progesterone receptor (Homo sapiens) (UniProt P06401)
Assay: qHTS assay to identify small molecule antagonists of the progesterone receptor (PR) signaling pathway (AID 1346795)
Settings: PR-UAS-bla HEK293T, beta-lactamase FRET ratio, 16 h; series mostly up to 92.4 µM
Source text: National Center for Advancing Translational Sciences [NCATS]
NIH Chemical Genomics Center [NCGC]
U.S. Environmental Protection Agency [EPA]
National Institutes of Environmental Health Sciences [NIEHS]
National Toxicology Program [NTP]
U.S. Food and Drug Administration [FDA]
Progesterone receptor (PR), a nuclear hormone receptor, plays an important role in development, metabolic homeostasis and reproduction. […] Endocrine disrupting chemicals (EDCs) and their interactions with steroid hormone receptors like PR causes disruption of normal endocrine function. To identify the compounds that inhibit PR signaling, a PR-UAS-bla GripTite cell line i.e. PR-UAS-bla HEK293T (Invitrogen, Carlsbad, CA, USA) containing a beta-lactamase reporter gene under the control of an Upstream Activator Sequence (UAS) was used to screen Tox21 10K compound library.
Tox21 Assay Protocol Summary:
PR-UAS-bla HEK293T cells were dispensed at 3,000 cells/4 uL of assay medium containing 2% charcoal stripped FBS per well into black wall/clear-bottom 1536-well plates using a Multidrop Combi (ThermoFisher Scientific, Waltham, MA) dispenser. After the assay plates were incubated at a 37C and 5% CO2 for 6 hr, 23 nL of compounds dissolved in DMSO, positive controls or DMSO only was transferred to the assay plate by a Pintool station (Kalypsys, San Diego, CA), followed by addition of 1 uL (1nM as final concentration) of Promegestone (R5020) in assay medium using a BioRAPTR FRD (Flying Reagent Dispenser, Aurora Discovery, San Diego, CA). The plates were incubated at 37C and 5% CO2 for 16 hr. Then 1 uL of LiveBLAzer B/G FRET substrate was added using a FRD. After the plates were incubated at room temperature for 2 hours, fluorescence intensity was measured by an Envision plate reader (PerkinElmer, Shelton, CT).
Potency is the fitted concentration of half-maximal effect.

Sequence of Progesterone receptor (Homo sapiens) (P06401 whole entry, looked up): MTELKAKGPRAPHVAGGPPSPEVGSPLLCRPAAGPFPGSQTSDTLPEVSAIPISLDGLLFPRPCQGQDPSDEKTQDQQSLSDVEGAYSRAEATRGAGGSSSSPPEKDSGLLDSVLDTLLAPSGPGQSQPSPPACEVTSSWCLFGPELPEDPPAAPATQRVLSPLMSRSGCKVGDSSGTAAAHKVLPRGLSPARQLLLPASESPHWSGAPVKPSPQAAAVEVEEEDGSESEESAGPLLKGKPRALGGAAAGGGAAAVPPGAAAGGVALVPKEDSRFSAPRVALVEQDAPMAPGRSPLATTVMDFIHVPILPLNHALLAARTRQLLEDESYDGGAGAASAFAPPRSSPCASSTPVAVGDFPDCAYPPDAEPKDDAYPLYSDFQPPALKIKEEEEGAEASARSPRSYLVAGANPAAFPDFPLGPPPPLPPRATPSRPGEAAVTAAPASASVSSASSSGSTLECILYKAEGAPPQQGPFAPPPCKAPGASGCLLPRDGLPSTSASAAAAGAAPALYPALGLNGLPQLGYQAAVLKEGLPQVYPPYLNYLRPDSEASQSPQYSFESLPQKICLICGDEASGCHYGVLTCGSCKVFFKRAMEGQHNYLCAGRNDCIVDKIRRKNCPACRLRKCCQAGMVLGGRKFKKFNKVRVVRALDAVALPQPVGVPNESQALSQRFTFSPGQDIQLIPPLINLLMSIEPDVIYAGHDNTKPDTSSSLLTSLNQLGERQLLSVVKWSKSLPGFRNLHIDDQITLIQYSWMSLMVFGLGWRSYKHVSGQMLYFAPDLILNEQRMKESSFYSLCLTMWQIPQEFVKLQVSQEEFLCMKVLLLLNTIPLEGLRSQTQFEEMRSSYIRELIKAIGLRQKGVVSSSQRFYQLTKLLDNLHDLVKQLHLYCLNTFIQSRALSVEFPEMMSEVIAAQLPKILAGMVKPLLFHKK

Structure (SMILES) | Potency | activity change, negative = inhibition
[Cl-].[Cl-].[Sn+2] | inactive | –
O=[N+]([O-])c1ccccc1-c1ccccc1 | inactive | –
CN1C(=O)[C@@H](NC(=O)c2cc3ccccc3[nH]2)N=C(c2ccccc2)c2ccccc21 | inactive | –
CCCCCCCCCCCCCCn1cc[n+](C)c1 | inactive | –
OCC(Br)CBr (stereo not given) | inactive | –
N#CSCc1ccccc1 | inactive | –
Oc1ccc2[nH]cc(CCCCN3CC=C(c4ccccc4)CC3)c2c1 | inactive | –
O=C(NC(=O)c1c(F)cccc1F)Nc1ccc(Oc2ccc(C(F)(F)F)cc2Cl)cc1F | inactive | –
CC(=O)C(Cl)C(=O)N(C)C (stereo not given) | inactive | –
O=c1c2ccccc2c(=O)c2c1cc(Cl)c1[nH]c3c([nH]c12)c(Cl)cc1c(=O)c2ccccc2c(=O)c13 | inactive | –
CNC(=O)/C=C(\C)OP(=O)(OC)OC | inactive | –
CNN | inactive | –
c1ccc2nc(N3CCNCC3)ccc2c1 | inactive | –
Cc1cnc2c(C(=O)O)c(Cl)ccc2c1 | inactive | –
Clc1ccc(C(Cl)(Cl)Cl)cc1Cl | inactive | –
CCCCc1ccccc1 | inactive | –
O=P(Cl)(Cl)Cl | inactive | –
CC(Cc1ccc(O)cc1)NCC(O)c1cc(O)cc(O)c1 (stereo not given) | inactive | –
CCOP(=S)(OCC)SC(CCl)N1C(=O)c2ccccc2C1=O (stereo not given) | 27.3 µM (active) | –
c1ccc(Nc2ccc(Nc3ccccc3)cc2)cc1 | 6.09 µM (active) | –

Structure (SMILES) | Potency | activity change, negative = inhibition
C=C(C)C(=O)[O][Sn]([CH2]CCC)([CH2]CCC)[CH2]CCC | 1.09 µM (active) | –
CC(=O)[O-].CC(=O)[O-].O.O.O.[Pb+2] | inactive | –
C#CC1(O)CCCCC1 | inactive | –
CCNS(=O)(=O)C(F)(F)C(F)(F)C(F)(F)C(F)(F)C(F)(F)C(F)(F)C(F)(F)C(F)(F)F | 65.7 µM (active) | –
N#CC(C#N)=NNc1cccc(Cl)c1 | 13.7 µM (active) | –
C[C@]12CC[C@H]3[C@@H](CCC4=CC(=O)CC[C@@H]43)[C@@H]1CC[C@@H]2OC(=O)CCc1ccco1 | inactive | –
CC1CCCC1 | inactive | –
CCCC[N+]1(C)CCCC1 (tested in a mixture with another compound) | inactive | –
CCCN | inactive | –
CCCCCON=O | inactive | –
COP(=O)(OC)O/C(=C\Cl)c1cc(Cl)c(Cl)cc1Cl | 6.86 µM (active) | –
CC(Cc1ccc(OCC(=O)O)cc1)NCC(O)c1csc(C(F)(F)F)n1 (stereo not given) | inactive | –
[C-]1=CC=CC1.[Cl][Zr+2][Cl].c1cc[cH-]c1 | inactive | –
CNC(C)(C)Cc1ccccc1 | inactive | –
O=C1C2(Cl)C3(Cl)C4(Cl)C(Cl)(Cl)C5(Cl)C3(Cl)C1(Cl)C5(Cl)C24Cl (stereo not given) | 29.3 µM (active) | –
CN1CCc2cc3c(cc2C1O)OCO3 (stereo not given) | inactive | –
CC(=O)[O-].CC(=O)[O-].CC(=O)[O-].[Sb+3] | – | -5.92% [at 3.27 µM] (inactive)
COP(=S)(NC(C)C)Oc1ccc(C)cc1[N+](=O)[O-] (stereo not given) | 7.7 µM (active) | –
CCCCCCCc1ccc(O)cc1 | 21.7 µM (active) | –
CCC(OC(C)=O)C(CC(C)NC)(c1ccccc1)c1ccccc1 (stereo not given) | 54.9 µM (active) | –
